# Data taken from the supplement of paper PMC10849652.
# The full data set covers some 8,800 targets. This sample favours those with a hit. About 0.5% of all pairs of compound and target were hits. A number with no mark means an inactive call.
# Assays:
# Assay in all cases: log2 fold change, soluble protein after heating vs DMSO (PISA); higher = thermal stabilisation; K562 lysate, 10 uM; active = over 0.2 and 3.5 SD of the protein, either way, in both replicates (recomputed)
# [1] = compound: NCC(=O)Nc1ccc(-n2nc(C(F)(F)F)cc2-c2ccc3c(ccc4ccccc43)c2)cc1
# In short: (§1)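 Dounce homogenisation of K562 pellets in PBS pH 7.4 with 1 mM MgCl2 produced a crude extract, used at 1 mg/mL protein. Exposure to 10 μM compound lasted 30 min, and aliquots were then heated for 3 min across 48°C-58°C, pooled and brought to 0.5% NP-40 at 4°C. The supernatant after 21,000xg for 90 min was quantified by TMTpro 16plex LC-MS/MS with channel sums equalised. Duplicate values are given as log-two fold change in thermal stability relative to solvent controls.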
# [2] = compound: O=C(CCCCCCC(=O)Nc1ccccc1)NO [vorinostat]
# In short: as §1
# [3] = compound: O=C(O)c1ccc2c(c1)nc(Nc1cccc(Cl)c1)c1ccncc12 [silmitasertib]
# In short: as §1
# [4] = compound: O=C1NC(=O)C(c2cnc3ccccn23)=C1c1cn2c3c(cc(F)cc13)CN(C(=O)N1CCCCC1)CC2
# In short: as §1
# [5] = compound: c1cn2cc(-c3ccc4cn[nH]c4c3)nc(Nc3ccc(N4CCOCC4)cc3)c2n1 [entospletinib]
# In short: as §1
# Chain of UniProt O60518 (O60518 whole entry, looked up): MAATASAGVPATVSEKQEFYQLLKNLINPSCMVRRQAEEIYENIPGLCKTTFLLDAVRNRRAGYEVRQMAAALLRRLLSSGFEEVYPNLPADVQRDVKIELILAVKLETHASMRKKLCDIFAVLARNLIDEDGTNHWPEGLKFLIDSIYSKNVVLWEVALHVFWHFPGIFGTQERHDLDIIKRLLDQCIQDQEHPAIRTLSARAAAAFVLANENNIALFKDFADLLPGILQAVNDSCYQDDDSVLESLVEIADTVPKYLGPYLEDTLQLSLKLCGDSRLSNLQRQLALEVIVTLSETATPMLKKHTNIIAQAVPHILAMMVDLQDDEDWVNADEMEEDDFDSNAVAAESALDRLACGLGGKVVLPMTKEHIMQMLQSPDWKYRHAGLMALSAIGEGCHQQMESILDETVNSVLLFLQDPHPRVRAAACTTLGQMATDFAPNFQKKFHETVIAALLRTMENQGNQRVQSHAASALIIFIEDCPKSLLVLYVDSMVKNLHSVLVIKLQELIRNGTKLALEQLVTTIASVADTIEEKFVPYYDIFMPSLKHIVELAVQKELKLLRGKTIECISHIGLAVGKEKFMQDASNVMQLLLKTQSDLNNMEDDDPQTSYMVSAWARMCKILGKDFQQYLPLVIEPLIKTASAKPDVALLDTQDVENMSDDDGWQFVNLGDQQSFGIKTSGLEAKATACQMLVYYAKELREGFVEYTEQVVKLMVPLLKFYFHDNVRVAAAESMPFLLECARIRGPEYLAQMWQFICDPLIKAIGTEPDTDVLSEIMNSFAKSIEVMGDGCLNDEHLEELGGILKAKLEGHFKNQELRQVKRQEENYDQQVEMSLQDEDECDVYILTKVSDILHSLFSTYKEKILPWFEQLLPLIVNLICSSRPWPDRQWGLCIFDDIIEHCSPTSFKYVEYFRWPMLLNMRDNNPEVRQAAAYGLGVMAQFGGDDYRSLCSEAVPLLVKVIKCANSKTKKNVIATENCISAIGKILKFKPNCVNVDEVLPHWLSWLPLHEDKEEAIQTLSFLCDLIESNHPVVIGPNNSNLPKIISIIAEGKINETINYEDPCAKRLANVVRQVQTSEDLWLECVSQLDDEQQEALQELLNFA
# Chain of UniProt Q9UPW6 (Q9UPW6 whole entry, looked up): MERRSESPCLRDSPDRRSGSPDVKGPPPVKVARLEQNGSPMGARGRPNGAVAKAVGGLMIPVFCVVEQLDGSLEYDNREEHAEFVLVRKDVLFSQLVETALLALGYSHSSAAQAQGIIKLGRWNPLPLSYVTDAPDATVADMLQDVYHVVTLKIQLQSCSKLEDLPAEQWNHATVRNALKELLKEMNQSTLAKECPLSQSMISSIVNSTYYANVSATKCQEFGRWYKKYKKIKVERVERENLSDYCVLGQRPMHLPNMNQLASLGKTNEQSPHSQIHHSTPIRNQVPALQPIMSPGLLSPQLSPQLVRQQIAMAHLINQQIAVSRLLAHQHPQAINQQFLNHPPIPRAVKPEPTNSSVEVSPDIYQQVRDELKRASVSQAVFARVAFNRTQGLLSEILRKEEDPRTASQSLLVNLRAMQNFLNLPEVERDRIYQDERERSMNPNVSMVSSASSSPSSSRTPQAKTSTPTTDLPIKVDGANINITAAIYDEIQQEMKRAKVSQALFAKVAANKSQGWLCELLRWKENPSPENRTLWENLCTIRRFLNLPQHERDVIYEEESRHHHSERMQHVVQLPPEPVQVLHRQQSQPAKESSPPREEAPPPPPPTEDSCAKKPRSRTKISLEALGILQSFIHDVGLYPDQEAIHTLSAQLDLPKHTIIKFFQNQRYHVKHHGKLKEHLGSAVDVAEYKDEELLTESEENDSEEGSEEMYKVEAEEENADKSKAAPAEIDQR
# Chain of UniProt Q99708 (Q99708 whole entry, looked up): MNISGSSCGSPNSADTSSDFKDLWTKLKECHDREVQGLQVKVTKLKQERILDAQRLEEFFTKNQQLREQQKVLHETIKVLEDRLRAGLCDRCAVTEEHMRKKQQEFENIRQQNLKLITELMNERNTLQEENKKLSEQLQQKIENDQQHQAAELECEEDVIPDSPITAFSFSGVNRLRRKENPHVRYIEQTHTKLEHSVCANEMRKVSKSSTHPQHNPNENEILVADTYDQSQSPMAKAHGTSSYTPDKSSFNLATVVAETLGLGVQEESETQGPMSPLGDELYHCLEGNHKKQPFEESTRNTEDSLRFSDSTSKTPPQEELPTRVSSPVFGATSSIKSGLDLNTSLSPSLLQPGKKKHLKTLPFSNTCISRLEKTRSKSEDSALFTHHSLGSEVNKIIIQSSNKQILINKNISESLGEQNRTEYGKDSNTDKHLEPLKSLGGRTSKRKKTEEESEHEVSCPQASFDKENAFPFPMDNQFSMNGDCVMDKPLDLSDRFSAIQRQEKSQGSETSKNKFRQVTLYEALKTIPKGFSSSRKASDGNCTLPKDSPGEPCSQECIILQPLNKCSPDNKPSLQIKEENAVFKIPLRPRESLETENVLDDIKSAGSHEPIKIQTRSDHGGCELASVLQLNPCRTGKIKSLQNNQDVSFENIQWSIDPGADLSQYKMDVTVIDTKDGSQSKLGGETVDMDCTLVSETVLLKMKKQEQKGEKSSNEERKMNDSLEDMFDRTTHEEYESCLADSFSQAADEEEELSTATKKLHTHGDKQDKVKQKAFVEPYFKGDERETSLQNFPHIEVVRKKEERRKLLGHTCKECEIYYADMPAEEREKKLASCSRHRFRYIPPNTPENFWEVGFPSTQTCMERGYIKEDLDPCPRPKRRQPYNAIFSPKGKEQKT
# Chain of UniProt O94761 (O94761 whole entry, looked up): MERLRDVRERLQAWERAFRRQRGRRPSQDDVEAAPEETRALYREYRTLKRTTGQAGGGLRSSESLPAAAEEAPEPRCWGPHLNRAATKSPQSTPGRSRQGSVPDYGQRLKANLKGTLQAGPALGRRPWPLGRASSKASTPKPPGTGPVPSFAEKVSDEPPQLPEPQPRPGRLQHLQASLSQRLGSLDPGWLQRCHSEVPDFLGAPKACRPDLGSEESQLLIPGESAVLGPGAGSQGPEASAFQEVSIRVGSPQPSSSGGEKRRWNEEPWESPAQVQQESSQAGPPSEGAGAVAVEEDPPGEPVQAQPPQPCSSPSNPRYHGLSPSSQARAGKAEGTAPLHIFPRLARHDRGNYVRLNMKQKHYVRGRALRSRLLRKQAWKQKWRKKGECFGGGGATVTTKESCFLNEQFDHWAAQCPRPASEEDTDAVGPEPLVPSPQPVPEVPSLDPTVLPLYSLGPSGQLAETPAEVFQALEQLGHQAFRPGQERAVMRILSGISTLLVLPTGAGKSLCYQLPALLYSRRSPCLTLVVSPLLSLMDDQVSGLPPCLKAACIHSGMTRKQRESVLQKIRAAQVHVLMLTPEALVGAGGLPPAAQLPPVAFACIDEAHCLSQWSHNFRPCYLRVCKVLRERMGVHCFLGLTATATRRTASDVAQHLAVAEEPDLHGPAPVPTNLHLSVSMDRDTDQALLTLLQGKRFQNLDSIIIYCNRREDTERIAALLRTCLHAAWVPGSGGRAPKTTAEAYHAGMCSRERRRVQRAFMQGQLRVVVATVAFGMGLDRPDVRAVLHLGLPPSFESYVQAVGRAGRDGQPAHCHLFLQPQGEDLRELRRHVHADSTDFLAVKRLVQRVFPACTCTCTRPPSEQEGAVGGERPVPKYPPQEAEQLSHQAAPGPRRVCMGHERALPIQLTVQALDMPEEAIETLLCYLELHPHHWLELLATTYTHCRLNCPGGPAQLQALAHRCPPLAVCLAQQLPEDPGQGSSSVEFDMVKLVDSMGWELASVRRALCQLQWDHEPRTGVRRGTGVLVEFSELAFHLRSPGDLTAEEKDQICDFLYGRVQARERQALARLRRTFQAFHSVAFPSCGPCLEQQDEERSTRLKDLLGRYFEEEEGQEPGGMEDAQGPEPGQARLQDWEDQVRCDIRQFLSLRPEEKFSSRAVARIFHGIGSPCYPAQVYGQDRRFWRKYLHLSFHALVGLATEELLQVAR
# Chain of UniProt P35241 (P35241 whole entry, looked up): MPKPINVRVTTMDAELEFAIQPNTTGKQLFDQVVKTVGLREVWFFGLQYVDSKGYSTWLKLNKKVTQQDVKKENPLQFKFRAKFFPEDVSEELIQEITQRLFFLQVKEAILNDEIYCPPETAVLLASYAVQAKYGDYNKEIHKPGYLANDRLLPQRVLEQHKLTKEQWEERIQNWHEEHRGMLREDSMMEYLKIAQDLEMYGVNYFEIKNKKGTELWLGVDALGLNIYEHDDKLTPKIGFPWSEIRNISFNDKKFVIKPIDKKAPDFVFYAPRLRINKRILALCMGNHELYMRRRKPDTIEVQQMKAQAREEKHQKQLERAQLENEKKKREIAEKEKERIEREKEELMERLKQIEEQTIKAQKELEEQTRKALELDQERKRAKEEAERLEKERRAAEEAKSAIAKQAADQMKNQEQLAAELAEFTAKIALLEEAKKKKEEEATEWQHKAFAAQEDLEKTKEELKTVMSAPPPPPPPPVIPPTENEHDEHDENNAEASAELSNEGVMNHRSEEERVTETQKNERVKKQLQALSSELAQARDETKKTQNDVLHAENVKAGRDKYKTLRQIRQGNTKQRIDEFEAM
Target,log2 fold change [1],log2 fold change [2],log2 fold change [3],log2 fold change [4],log2 fold change [5]
RECQL4 (UniProt O94761),-0.003,-0.044,0.019,0.022,-0.023
SATB2 (UniProt Q9UPW6),0,-0.347 (active),0.051,-0.024,0.036
RANBP6 (UniProt O60518),0.013,-0.345 (active),0.054,0.041,0.011
RDX (UniProt P35241),0.002,0.129,-0.017,-0.008,0.023
RPS9 (UniProt P46781),-0.03,0.125,0.042,0.002,0.004
RCOR3 isoform 3 (UniProt Q9P2K3),-0.044,-0.206,-0.002,-0.01,0.034
RELN (UniProt P78509),0.016,0.088,-0.049,0.006,-0.037
RBBP8 isoform 2 (UniProt Q99708),-0.035,0.076,-0.13,-0.028,-0.002
RPS18 (UniProt P62269),0.033,0.081,0.019,0.007,-0.02
